This is an account of results in paper PMC11062922 (Nature Chemical Biology, 2023).

Set-up in all cases: species or system human, MV4-11 + K-562 + COLO205 + SK-N-BE2 + OVCAR-8
One assay concerns MAPK10. Particulars: read-out: apparent Kd, n = 1.
The test system of another assay is MAPK14. Particulars: read-out: apparent Kd, n = 1.
The next assay has as its system MAPK9. Particulars: read-out: apparent Kd, n = 1.
Another assay relates to MAPKAPK2. Particulars: read-out: apparent Kd, n = 1.
The subject of the next assay is NLK. Particulars: read-out: apparent Kd, n = 1.
Another assay has as its system NQO1. Particulars: read-out: apparent Kd, n = 1.
The subject of the next assay is MAPK11. Particulars: read-out: apparent Kd, n = 1.
Another assay deals with MAPK8. Particulars: read-out: apparent Kd, n = 1.
The next assay concerns PIP4K2C. Particulars: read-out: apparent Kd; compound concentrations:100 nM and 1000 nM (sheet 'Samples'); n = 1.
Another assay deals with JAK2. Particulars: read-out: apparent Kd, compound concentrations: 100 nM and 1000 nM (sheet 'Samples'), n = 1.
For a further assay, the system named is NUAK1. Particulars: read-out: apparent Kd; compound concentrations: 100 nM and 1000 nM (sheet 'Samples'), CATDS: 9.4194293053738595E-2; n = 1.
Another assay deals with MAP3K1. Particulars: read-out: apparent Kd; compound concentrations:100 nM and 1000 nM (sheet 'Samples'); n = 1.
In a further assay the test system is NUAK2. Particulars: read-out: apparent Kd; compound concentrations:100 nM and 1000 nM (sheet 'Samples'); n = 1.
Another assay relates to PAICS. Particulars: read-out: apparent Kd; compound concentrations:100 nM and 1000 nM (sheet 'Samples'); n = 1.
Another assay has as its system PIK3CG. Particulars: read-out: apparent Kd; compound concentrations:100 nM and 1000 nM (sheet 'Samples'); n = 1.
The mark [1] stands for this setting: compound concentrations:100 nM and 1000 nM (sheet 'Samples').
The mark [2] stands for this setting: compound concentrations: 100 nM and 1000 nM (sheet 'Samples'), CATDS: 1.

Like-named read-outs stand apart in the source and are kept apart here.

In the case of `Cn1c(=O)c(Sc2ccccc2F)cc2cnc(NC3CCOCC3)nc21` [RO4944065-000], the potency estimated from few doses in the assay with MAPK10 (compound concentrations: 100 nM and 1000 nM (sheet 'Samples'), CATDS: 0.25998811221784501) is 0.524 µM; with MAPK14 (compound concentrations: 100 nM and 1000 nM (sheet 'Samples'), CATDS: 0.14533669978761299) it was 1.58 µM; in the assay on MAPK9 (compound concentrations: 100 nM and 1000 nM (sheet 'Samples'), CATDS: 0.21193161628333601), 0.732 µM; with MAPKAPK2 (compound concentrations: 100 nM and 1000 nM (sheet 'Samples'), CATDS: 0.161840015907707), 1.23 µM; in the assay with NLK (compound concentrations: 100 nM and 1000 nM (sheet 'Samples'), CATDS: 0.13689405577896799), 1.84 µM; in the assay on NQO1 (compound concentrations: 100 nM and 1000 nM (sheet 'Samples'), CATDS: 0.141428074132052), 1.69 µM.
As to `CC(C)Nc1ncc2cc(Oc3ccc(F)cc3F)c(=O)n(C)c2n1.Cl` [RO3309180-001], the potency estimated from few doses was 0.0685 µM in the assay on MAPK10 (setting [1]); 0.439 µM with MAPK11 (setting [1]); 0.0099 µM in the assay with MAPK14 (setting [1]); 1.08 µM in the assay with MAPK8 (setting [1]); 0.369 µM in the assay with MAPK9 (setting [1]); 1.49 µM in the assay on NLK (setting [1]). In the assay with PIP4K2C, the potency estimated from few doses was 2.1 µM.
On to `O=C(O)/C=C/C(=O)O.OCCCNc1nccc(-c2c(-c3ccc(F)cc3)nn3cc(C(F)(F)F)ccc23)n1` [GW569293E], for which the potency estimated from few doses in the assay with MAPK10 (compound concentrations: 100 nM and 1000 nM (sheet 'Samples'), CATDS: 0.51132000357216201) is 1.43 µM; in the assay on MAPK14 (compound concentrations: 100 nM and 1000 nM (sheet 'Samples'), CATDS: 0.48917036256560797), 1.57 µM.
For the molecule `O=c1c(Oc2ccc(F)cc2F)cc2cnc(NC3CCOCC3)nc2n1C1CCS(=O)(=O)CC1` [RO5036538-000], the potency estimated from few doses is 0.23 µM in the assay on JAK2 (CATDS: 0.12292389109729); 0.221 µM in the assay on MAPK10 (compound concentrations: 100 nM and 1000 nM (sheet 'Samples'), CATDS: 0.124709728908191); 1.42 µM with MAPK11 (compound concentrations: 100 nM and 1000 nM (sheet 'Samples'), CATDS: 7.2010910388864605E-2); 0.0139 µM in the assay with MAPK14 (compound concentrations: 100 nM and 1000 nM (sheet 'Samples'), CATDS: 0.47843238213420702); 1.06 µM in the assay with MAPK8 (compound concentrations: 100 nM and 1000 nM (sheet 'Samples'), CATDS: 7.6573616533716707E-2); 0.462 µM with MAPK9 (compound concentrations: 100 nM and 1000 nM (sheet 'Samples'), CATDS: 9.6122690538123806E-2). The potency estimated from few doses with MAPKAPK2 (compound concentrations: 100 nM and 1000 nM (sheet 'Samples'), CATDS: 0.314538074262177) was 0.0282 µM; with NLK (compound concentrations: 100 nM and 1000 nM (sheet 'Samples'), CATDS: 8.6125216910038493E-2), 0.667 µM; in the assay with NUAK1, 0.493 µM.
`C[C@@H](Oc1cc(-n2cnc3ccc(OC4CCN(C)CC4)cc32)sc1C(N)=O)c1ccccc1Cl` [GSK579289A]: the potency estimated from few doses was 1.34 µM with MAP3K1, 0.601 µM with NUAK2, 1.76 µM in the assay with PAICS and 1.03 µM in the assay with PIK3CG.
On to `Cl.Nc1c(C(=O)c2cccc(C#CCN3CCOCC3)c2)cnn1-c1ccc(F)cc1` [RO1153320-001], for which the potency estimated from few doses in the assay with JAK2 (CATDS: 0.47869568713999899) was 0.815 µM; in the assay with MAPK11 (compound concentrations: 100 nM and 1000 nM (sheet 'Samples'), CATDS: 0.52328893159992096), 0.682 µM.
With `C[C@@H](Oc1cc(-n2cnc3ccc(-c4ccncc4)cc32)sc1C(N)=O)c1ccccc1Cl` [GSK483724A], in the assay with MAP3K1, the potency estimated from few doses was 1.84 µM.
As for `Nc1c(C(=O)c2cccc(OC[C@H](O)CO)c2)cnn1-c1ccc(F)cc1` [RO3201196-000], the potency estimated from few doses with MAPK11 (setting [2]) was 0.697 µM.
`Cc1ccc(NC(=O)c2cccc(N3CCCCC3)c2)cc1-c1ccc(C(=O)NCC2CC2)cc1` [GSK1917008A]: the potency estimated from few doses was 0.591 µM in the assay with MAPK11 (compound concentrations: 100 nM and 1000 nM (sheet 'Samples'), CATDS: 0.21712264720535299); 0.0648 µM in the assay with MAPK14 (compound concentrations: 100 nM and 1000 nM (sheet 'Samples'), CATDS: 0.45448285689505602); 0.0645 µM with MAPKAPK2 (compound concentrations: 100 nM and 1000 nM (sheet 'Samples'), CATDS: 0.455787440841948).
In the case of `Cl.Cn1c(=O)c(Oc2ccc(F)cc2)cc2cnc(NC3CCOCC3)nc21` [RO3304882-001], the potency estimated from few doses with MAPK14 (setting [2]) is 1.03 µM.
With `Cl.Cn1c(=O)c(Oc2ccccc2F)cc2cnc(NC3CCOCC3)nc21` [RO3304805-001], the potency estimated from few doses with MAPK10 (setting [1]) is 1.05 µM; with MAPK14 (setting [1]), 0.0584 µM; in the assay with MAPK9 (setting [1]) it was 0.484 µM; with MAPKAPK2 (setting [1]) it was 0.0737 µM; with NQO1 (setting [1]), 1.48 µM.
